The source holds several records for some structures; these can differ, active in one and inactive in another. Activity calls are given as the source filed them. How the source made its calls: active means hit-call score of the fitted dose curve at least 0.9, where 1 is the maximum; inactive means score below 0.9.
How the values were obtained:
[1] = APR_HepG2_P-H2AX_72hr: Apredica 72-hour HepG2 Assay for H2AX Phosphorylation (AID 2282916); conditions: imaging, actives raise or lower the signal;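 further: phospho-histone H2A.x immunostain intensity per cell marking DNA damage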
Procedure, shortened: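 Phospho-H2A.x imaging endpoint in HepG2 after 72 hr compound exposure (0.39–200 uM, duplicate wells). Activity derived by bidirectional curve fitting with DMSO as baseline.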

[2] = APR_HepG2_MitoticArrest_72hr: Apredica 72-hour HepG2 Assay for Mitotic Arrest (AID 2282918); conditions: high-content imaging, actives raise or lower the signal
Procedure, shortened: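 HepG2 cells were exposed for 72 hr to compound at 0.39–200 uM (10 concentrations, duplicate) in 0.5% v/v DMSO, fixed in 3.7% formaldehyde, immunostained for phospho-histone H3 with Hoechst 33342 and imaged by high-content fluorescence; bidirectional fits versus DMSO.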

[3] = APR_HepG2_MicrotubuleCSK_72hr: Apredica 72-hour HepG2 Assay for Microtubule CSK Stabilty (AID 2282919); conditions: HepG2 microtubule cytoskeleton, high-content imaging, actives raise or lower the signal
Procedure, shortened: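 HepG2, 72 hr cmpd exposure, 0.39–200 uM (10 pts, duplicate), 0.5% DMSO. 3.7% formaldehyde fix, 0.5% Triton perm, anti-alpha-tubulin/Cy5 plus Hoechst. HCS fluorescence intensity; bidirectional fit vs DMSO baseline; taxol as positive control.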

[4] = APR_HepG2_P-H2AX_24hr: Apredica 24-hour HepG2 Assay for H2AX Phosphorylation (AID 2282920); conditions: high-content imaging, actives raise or lower the signal
Procedure, shortened: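 HepG2 human liver cells were exposed for 24 hr to compounds at 0.39–200 uM in duplicate, with 0.5% v/v DMSO final. Fixed cells were immunostained for phospho-histone H2A.x plus Hoechst 33342, imaged by HCS fluorescence, and fitted bidirectionally against DMSO.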

[5] = APR_HepG2_StressKinase_72hr: Apredica 72-hour HepG2 Assay for Stress Kinase (AID 2282921); conditions: HepG2 stress kinase (phospho-c-Jun) imaging, actives raise or lower the signal
Procedure, shortened: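 Stress kinase signal reflects nuclear phospho-c-Jun staining in fixed, permeabilized cells exposed 72 h to compound at 0.39–200 uM; DMSO-normalized, fitted for increases or decreases.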

[6] = APR_HepG2_StressKinase_24hr: Apredica 24-hour HepG2 Assay for Stress Kinase (AID 2282922); conditions: HepG2 stress kinase (phospho-c-Jun) imaging, actives raise or lower the signal
Procedure, shortened: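 Read-out: phospho-c-Jun immunofluorescence (Cy3 secondary) quantified by high-content imaging at 20x, nuclei defined by Hoechst 33342. Human HepG2 liver cells dosed 24 hr, 0.39–200 uM, DMSO 0.5% v/v; gain or loss of signal fitted relative to DMSO.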

[7] = APR_HepG2_MitoMass_72hr: Apredica 72-hour HepG2 Assay for Mitochondrial Mass (AID 2282924); conditions: high-content imaging, actives raise or lower the signal;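 further: MitoTracker Red CMXRos stain intensity per cell imaged as mitochondrial mass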
Procedure, shortened: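 Read-out: MitoTracker Red fluorescence intensity from automated imaging (20x, six fields per well) in human HepG2 liver cells. Dosing ran 72 hr, 0.39–200 uM, 0.5% DMSO; bidirectional curve fitting versus DMSO baseline.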

[8] = APR_HepG2_NuclearSize_72hr: Apredica 72-hour HepG2 Assay for Nuclear Size (AID 2282925); conditions: high-content imaging, actives raise or lower the signal
Procedure, shortened: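 Read-out: nuclear diameter from Hoechst 33342 images (ArrayScan, 20x, six fields/well), via cell-cycle image analysis. HepG2 were dosed 0.39–200 uM for 72 hr in 0.5% DMSO. Bidirectional fit relative to DMSO.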

[9] = ATG_CRE_CIS: Attagene CIS-FACTORIAL HepG2 Assay for human cAMP Responsive Element (CRE) binding protein 3 (AID 2282926); conditions: HepG2 CRE cis-reporter, Attagene multiplexed mRNA; actives raise or lower the signal
Procedure, shortened: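 Capillary electrophoresis of 6-FAM-labelled, HpaI-digested PCR products quantified reporter transcripts. These came from HepG2 transiently transfected with cis-element reporters and exposed to test chemicals for 24 hours, with DMSO defining baseline activity.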

[10] = target: CCAAT/enhancer-binding protein beta (Homo sapiens) (UniProt P17676); assay: ATG_C_EBP_CIS: Attagene CIS-FACTORIAL HepG2 Assay for human CCAAT/Enhancer Binding Protein (C/EBP) beta (AID 2282927); conditions: HepG2 Attagene cis-factorial transcription factor reporter; actives raise or lower the signal
Procedure, shortened: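 HepG2 transiently transfected with multiplexed reporter units under cis-regulatory promoters reporting endogenous C/EBPb activity. After 24 h exposure, reporter mRNA assayed by RT-PCR, fluorescent labelling, HpaI digestion and capillary electrophoresis; bidirectional fitting versus DMSO.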

[11] = ATG_CMV_CIS: Attagene CIS-FACTORIAL HepG2 Assay for human CMV (Internal Marker) (AID 2282928); conditions: HepG2 CMV promoter reporter, transcription factor profiling; actives raise or lower the signal;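 further: endpoint acts as a background internal control marker rather than a target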
Procedure, shortened: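 Fluorescence intensity of RT-PCR-derived reporter fragments, resolved by capillary electrophoresis, gives the signal. HepG2 liver cells bearing transfected cis-element reporters were treated 24 h; activity in either direction was fit relative to DMSO-treated controls.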

[12] = ATG_DR4_LXR_CIS: Attagene CIS-FACTORIAL HepG2 Assay for human Liver X Receptor (LXR), DR4 submotif (AID 2282929); conditions: HepG2 Attagene DR4 cis-reporter, mRNA transcription; actives raise or lower the signal
Procedure, shortened: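 HepG2 cells transiently transfected with cis-promoter-driven multiplexed reporter units (DR4 element) were dosed for 24 h. Reporter mRNA was quantified by RT-PCR, fluorescent primer extension, HpaI digestion and capillary electrophoresis; bidirectional fitting versus DMSO baseline.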

[13] = target: Aryl hydrocarbon receptor (Homo sapiens) (UniProt P35869); assay: ATG_Ahr_CIS: Attagene CIS-FACTORIAL HepG2 Assay for human Aryl Hydrocarbon Receptor (Ahr) (AID 2282930); conditions: HepG2 AhR cis-factorial reporter transcription; actives raise or lower the signal
Procedure, shortened: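 HepG2 cells transiently transfected with cis-element-driven multiplexed reporter units; endogenous AhR activity read as reporter mRNA 24 h after dosing, via RT-PCR, 6-FAM labelling, HpaI digestion and capillary electrophoresis. Bidirectional fit relative to DMSO.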

[14] = ATG_AP_1_CIS: Attagene CIS-FACTORIAL HepG2 Assay for human Activator Protein 1 (AP-1) (AID 2282931); conditions: HepG2 Attagene cis-factorial AP-1 reporter mRNA; actives raise or lower the signal
Procedure, shortened: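 HepG2 cells transiently transfected with cis-element-driven multiplex reporter units; 24 h compound exposure. Reporter mRNA quantified by RT-PCR, FAM-labelled fragments resolved by capillary electrophoresis; bidirectional fit versus DMSO baseline.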

[15] = ATG_AP_2_CIS: Attagene CIS-FACTORIAL HepG2 Assay for human Activator Protein 2 (AP-2) (AID 2282932); conditions: HepG2 AP-2 cis-reporter, Attagene transcription factor profiling; actives raise or lower the signal
Procedure, shortened: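 Read-out: fluorescent reporter mRNA via RT-PCR and capillary electrophoresis, 24 h post-dose in transiently transfected HepG2. Endogenous factors drive cis-promoter reporters; gain or loss of signal fitted bidirectionally against DMSO.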

[16] = ATG_BRE_CIS: Attagene CIS-FACTORIAL HepG2 Assay for human Bone Morphogenetic Protein (BMP) Response Element (BRE) (AID 2282933); conditions: HepG2 BMP response element reporter, Attagene transcription factor profiling; actives raise or lower the signal
Procedure, shortened: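 Multiplexed cis-reporter assay, HepG2, 24 h exposure. mRNA from reporter units quantified via RT-PCR/CE; DMSO baseline; bidirectional curve fit.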

[17] = target: Retinoic acid receptor alpha (Homo sapiens) (UniProt P10276); assay: ATG_DR5_RAR_CIS: Attagene CIS-FACTORIAL HepG2 Assay for human Retinoic Acid Receptor Alpha (RARE), DR5 submotif (AID 2282934); conditions: HepG2 Attagene cis-factorial RARE DR5 reporter, mRNA; actives raise or lower the signal;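 on AC50: reporter responds to endogenous RAR alpha beta and gamma in HepG2 not RARA alone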
Procedure, shortened: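 HepG2 cells transiently transfected with multiplexed reporter units; DR5 cis-element drives reporter through endogenous transcription factors. After 24 h dosing, reporter mRNA quantified by RT-PCR, fluorescent labeling, HpaI digestion and capillary electrophoresis; bidirectional fitting versus DMSO.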

[18] = target: Transcription factor E2F1 (Homo sapiens) (UniProt Q01094); assay: ATG_E2F_CIS: Attagene CIS-FACTORIAL HepG2 Assay for human E2F Transcription Factor 1 (AID 2282935); conditions: HepG2 Attagene cis-reporter, E2F reporter RNA transcripts; actives raise or lower the signal
Procedure, shortened: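 Transient MRTU transfection of HepG2; 24 h compound exposure; RNA → oligo(dT) RT → PCR → FAM label → HpaI cut → CE fluorescence. Gain/loss of signal fit against DMSO.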

[19] = APR_HepG2_p53Act_72hr: Apredica 72-hour HepG2 Assay for p53 Activation (AID 2282923); conditions: high-content imaging, actives raise or lower the signal;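 further: average cellular p53 protein immunofluorescence intensity in HepG2 cells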
Procedure, shortened: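 Fixed-cell p53 staining (sheep primary, Cy5 secondary) measured by fluorescence imaging following 72 hr treatment at 0.39–200 uM in 0.5% DMSO; DMSO served as negative control and baseline.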

[20] = APR_HepG2_MitoMembPot_72hr: Apredica 72-hour HepG2 Assay for Mitochondrial Membrane Potential (AID 2282917); conditions: imaging, actives raise or lower the signal
Procedure, shortened: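 HepG2 cells dosed 72 hr with compound at 0.39–200 uM in duplicate, 0.5% v/v DMSO final. Mitochondria stained with 250 nM MitoTracker Red CMXRos for 30 min before formaldehyde fixation, imaged by high-content fluorescence; bidirectional fit versus DMSO.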

Measured: AC50

CCAAT/enhancer-binding protein beta (Homo sapiens), sequence (P17676 whole entry, looked up): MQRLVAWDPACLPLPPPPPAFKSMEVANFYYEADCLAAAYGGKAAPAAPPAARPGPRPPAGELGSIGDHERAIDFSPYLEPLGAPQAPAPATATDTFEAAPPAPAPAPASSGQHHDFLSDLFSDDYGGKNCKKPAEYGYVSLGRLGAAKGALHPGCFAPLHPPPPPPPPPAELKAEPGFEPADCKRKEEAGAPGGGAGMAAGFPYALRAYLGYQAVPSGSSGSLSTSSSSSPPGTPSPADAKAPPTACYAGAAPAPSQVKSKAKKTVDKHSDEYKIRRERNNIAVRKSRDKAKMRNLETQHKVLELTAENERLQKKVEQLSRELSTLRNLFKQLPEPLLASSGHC
Transcription factor E2F1 (Homo sapiens), sequence (Q01094 whole entry, looked up): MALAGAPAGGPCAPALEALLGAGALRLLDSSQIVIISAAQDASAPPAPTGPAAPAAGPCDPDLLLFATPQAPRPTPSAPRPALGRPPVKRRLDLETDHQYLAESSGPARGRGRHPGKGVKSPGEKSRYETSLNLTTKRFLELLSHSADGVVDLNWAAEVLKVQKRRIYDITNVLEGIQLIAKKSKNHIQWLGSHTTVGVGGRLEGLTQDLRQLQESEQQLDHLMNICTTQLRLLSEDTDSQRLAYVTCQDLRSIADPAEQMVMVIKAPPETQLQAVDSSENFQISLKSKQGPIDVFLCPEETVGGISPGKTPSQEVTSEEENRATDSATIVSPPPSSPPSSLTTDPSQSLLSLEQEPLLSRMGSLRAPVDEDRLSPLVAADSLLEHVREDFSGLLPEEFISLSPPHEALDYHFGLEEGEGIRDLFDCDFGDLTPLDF
Retinoic acid receptor alpha (Homo sapiens), sequence (P10276 whole entry, looked up): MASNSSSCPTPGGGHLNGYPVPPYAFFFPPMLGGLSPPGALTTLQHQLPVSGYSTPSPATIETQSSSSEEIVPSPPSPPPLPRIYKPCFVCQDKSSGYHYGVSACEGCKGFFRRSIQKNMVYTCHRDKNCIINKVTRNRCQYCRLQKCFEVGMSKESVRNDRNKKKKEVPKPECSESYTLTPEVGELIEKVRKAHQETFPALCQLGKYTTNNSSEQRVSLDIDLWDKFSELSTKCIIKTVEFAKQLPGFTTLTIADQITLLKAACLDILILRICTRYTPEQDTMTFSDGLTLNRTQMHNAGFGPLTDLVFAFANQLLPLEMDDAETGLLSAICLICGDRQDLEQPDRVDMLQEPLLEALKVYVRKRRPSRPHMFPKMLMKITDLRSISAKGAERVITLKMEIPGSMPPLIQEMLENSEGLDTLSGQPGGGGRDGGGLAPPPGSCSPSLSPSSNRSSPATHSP
Aryl hydrocarbon receptor (Homo sapiens), sequence (P35869 whole entry, looked up): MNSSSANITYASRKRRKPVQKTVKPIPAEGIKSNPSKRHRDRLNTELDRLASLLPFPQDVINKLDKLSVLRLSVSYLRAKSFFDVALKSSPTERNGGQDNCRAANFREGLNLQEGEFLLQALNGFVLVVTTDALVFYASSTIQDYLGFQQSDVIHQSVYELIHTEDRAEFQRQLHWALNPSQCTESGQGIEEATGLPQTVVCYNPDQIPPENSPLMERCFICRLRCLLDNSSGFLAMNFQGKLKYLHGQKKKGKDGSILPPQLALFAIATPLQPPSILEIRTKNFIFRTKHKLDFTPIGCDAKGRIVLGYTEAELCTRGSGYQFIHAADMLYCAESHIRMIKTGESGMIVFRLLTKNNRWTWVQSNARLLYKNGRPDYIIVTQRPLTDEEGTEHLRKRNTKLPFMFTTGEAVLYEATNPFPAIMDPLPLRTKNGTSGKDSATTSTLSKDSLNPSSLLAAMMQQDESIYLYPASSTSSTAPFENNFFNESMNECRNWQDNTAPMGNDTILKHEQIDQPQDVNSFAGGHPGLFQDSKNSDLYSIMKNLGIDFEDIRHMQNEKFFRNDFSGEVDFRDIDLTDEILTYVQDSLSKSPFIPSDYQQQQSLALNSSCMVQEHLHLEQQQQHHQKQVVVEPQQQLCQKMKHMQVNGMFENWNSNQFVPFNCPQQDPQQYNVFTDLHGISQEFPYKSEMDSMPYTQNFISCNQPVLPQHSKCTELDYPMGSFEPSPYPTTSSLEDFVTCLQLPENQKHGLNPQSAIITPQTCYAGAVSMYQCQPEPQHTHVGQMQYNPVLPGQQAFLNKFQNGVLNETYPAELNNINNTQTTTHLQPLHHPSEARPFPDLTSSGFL

CCCCOC(=O)c1ccc(O)cc1
active: [9] 72.6 µM | [10] 100 µM | [12] 169 µM | [15] 136 µM | [16] 166 µM [middle of 4 runs]
inactive: [1] | [2] | [3] | [4] | [5] | [6] | [7] | [8] | [9] | [10] | [11] | [12] | [13] | [14] | [15] | [17] | [18]

CC(C)(O)c1ccc(CNC(=O)c2cccnc2Oc2ccc3nonc3c2)cc1
not listed: [1] | [19] | [20]
inactive: all other assays above

c1ccc(C[n+]2cccc3ccccc32)cc1
active: [2] 109 µM | [3] 87 µM | [4] 106 µM | [5] 25.6 µM | [8] 68.9 µM | [11] 100 µM | [13] 69.6 µM | [14] 41.1 µM
not listed: [1] | [12] | [20]
inactive: all other assays above

O=c1ccc2ccccc2o1
active: [20] 100 µM
not listed: [1] | [12] | [19]
inactive: all other assays above

CN1C(=O)CC[C@H]1c1cccnc1
not listed: [1] | [17] | [19]
inactive: all other assays above

O=C(O)c1ccccc1C(=O)OCc1ccccc1
not listed: [1] | [12] | [19] | [20]
inactive: all other assays above

CCOC(=O)O[C@H](C)OC(=O)c1ccc2c(c1)cc(C(=O)NC1CCN(C(C)C)CC1)n2Cc1cc(-c2ccc(Cl)s2)on1
active: [3] 94.5 µM | [4] 94.5 µM | [17] 42.2 µM
not listed: [1] | [12] | [20]
inactive: all other assays above

Source: PubChem BioAssay (EPA / NIEHS)
